Screening results (PubChem)
Shown are actives, neighbours in structure and some others; about 14% of the full set was active somewhere.
HSD17B inh – qHTS Assay for Inhibitors of HSD17B4, hydroxysteroid (17-beta) dehydrogenase 4; 3-hydroxyacyl-CoA dehydrogenase type-2 (Homo sapiens), Q99714; recombinant HSD17B10, NADH fluorescence kinetic; Potency, µM (titrated, usually from 57.1 µM), for inactives: top-dose activity change, negative = inhibition, actives largely listed as inhibitors; AID 893, 2007; hit rate 7.6% among 75,000;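 note: the protocol describes HADH2 (HSD17B10) and not the HSD17B4 of the title; potency is the fitted concentration of half-maximal effect; % is set by controls: 0 for no effect and ±100 for the full control effect; nearly all actives have a fitted effect of over 70% in size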
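Enzyme plus compound, 15 min room temperature; substrate mix added (NAD+ 1 mM, beta-hydroxybutyryl-CoA 90 uM final); plates read kinetically for NADH fluorescence. HADH2 was His-tagged, E. coli-derived, 20 nM.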
AID923 – qHTS Assay for Allosteric/Competitive Inhibitors of Caspase-1: Spectroscopic Profiling in AFC Spectral Region; AID 923, 2007; hit rate 1.1% among 75,000; compound fluorescence, AFC spectral region (405/520 nm); Potency, µM (doses to about 57.5 µM), inactives show at the top dose fluorescence increase, actives largely listed as activators; note: potency is the fitted concentration of half-maximal effect; 0% is about no effect
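Titrations up to 57 uM read every 20 sec for 3 min (405/520 nm) with 50 nM caspase 1 and 5 uM Ac-WEHD-AFC, pH 7.5 HEPES buffer. Fluorescence-vs-time intercept gave baseline, scaled against on-plate AFC standard.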
CRE Fsk mod – Cell signaling CRE-BLA (Fsk stim). Potency, µM (series often up to 38.2 µM), inactives show at the top dose activity change, negative = inhibition, most hits filed as activators. CHO CRE-bla reporter (cAMP response element driving beta-lactamase), forskolin EC10, beta-lactamase ratio. hit rate 2.5% among 71,000; active = well fitted activation curve with a large enough effect in the signal ratio, with a control signal flat, not every such curve was filed as active; inconclusive = small, poorly fitted or top-dose-only effect, or effect the other way, or a change in a side signal; the % refers to the signal ratio; note: potency is the fitted concentration of half-maximal effect; % of control where 0% means no effect
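Cells were plated overnight at 37 °C, exposed to compound titrations plus EC10 NKH 477 for 3 h, then given CCF4 dye for 2 h at room temperature. Blue/green (460/530 nm) ratio was converted to %Activity and AC50 values calculated.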
HADH2 inh – qHTS Assay for Inhibitors of HADH2 (Hydroxyacyl-Coenzyme A Dehydrogenase, Type II); 3-hydroxyacyl-CoA dehydrogenase type-2 (Homo sapiens), Q99714; recombinant HADH2, NADH fluorescence, beta-hydroxybutyryl-CoA; Potency, µM (top dose mostly 57.1 µM), without a hit: at the top dose activity change, negative = inhibition, hits mostly inhibitors; hit rate 3.4% among 73,000; note: potency is the fitted concentration of half-maximal effect; % is set by controls: 0 for no effect and ±100 for the full control effect; nearly all actives have a fitted effect of over 60% in size
Target sequence (Q99714 whole entry, looked up, one chain of several): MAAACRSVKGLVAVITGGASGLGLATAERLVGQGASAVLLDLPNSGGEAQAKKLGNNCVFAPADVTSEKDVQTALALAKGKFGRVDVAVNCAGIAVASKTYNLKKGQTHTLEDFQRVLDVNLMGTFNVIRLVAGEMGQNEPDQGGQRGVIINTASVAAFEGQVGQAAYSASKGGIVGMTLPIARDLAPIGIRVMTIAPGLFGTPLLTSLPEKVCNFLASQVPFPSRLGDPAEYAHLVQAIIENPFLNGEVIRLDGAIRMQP
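E. coli-expressed His-tagged HADH2 tested at 20 nM in alkaline Tris buffer (pH 9.0); oxidation of 90 uM beta-hydroxybutyryl-CoA with 1 mM NAD+ tracked fluorimetrically for 4 min.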
4MU fluor – qHTS Assay for Spectroscopic Profiling in 4-MU Spectral Region. compound autofluorescence, 340/450 nm, 4-MU equivalents; active compounds read high. hit rate 11% among 59,000. max dye-equivalent concentration, M; in the data active = max dye-equivalent concentration above about 10 nM; inconclusive = mostly about 1.1 nM to 9.6 nM
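Intrinsic fluorescence at 340/450 nm (ex/em) was read after 15 min at room temperature in pH 8.0, 100 mM Tris. Each compound concentration expressed as 4-MU-equivalent concentration from a six-point 4-MU standard series on each plate.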
A350 autofl – qHTS Assay for Spectroscopic Profiling in A350 Spectral Region; max dye-equivalent concentration, M; Compound autofluorescence, 340/450 nm, Alexa 350 dye-equivalents; active compounds read high; hit rate 11% among 59,000; AID 590, 2007; in the data active = max dye-equivalent concentration above about 10 nM; inconclusive = mostly about 1.1 nM to 9.6 nM
* marks the source's active call; other numbers are inactive results; i = inactive; ? = inconclusive; . = no result given; [ ] = remark or other dose. Unless noted, calls come from the whole dose curve; as a rule, active = well fitted curve in the direction sought with a large enough effect; inconclusive = small, poorly fitted or top-dose-only effect, or another doubt; inactive = no such curve, though single readings can be large; an effect the other way counts as inactive or inconclusive.

SMILES	HSD17B inh	AID923	CRE Fsk mod	HADH2 inh	4MU fluor	A350 autofl
O=C(c1ccncc1)N1CCC[C@@]2(CCN(c3ccncc3)C2)C1	5.8%	2.5%	-1.4%	6.9%	i	i
CC(C)NC(=O)c1cc2c(-c3ccc(Cl)cc3)nn(C)c2s1	7.94µM*	-0.9%	12.2%	8.2%	.	.
C=CCNc1nc(N2CCCC2)nc2ccccc12	25.1µM*	-2.9%	29.2%	25.1µM*	1.77e-07M*	2.22e-07M*
Cc1cc(-c2ccccc2)nc(=O)[nH]1	0.6%	1.2%	?	4.0%	i	i
Cn1cccc1C(=O)N1CCC2(CCCN(C(=O)Nc3cccc(F)c3)C2)CC1	1.3%	1.3%	-14.5%	8.3%	i	i
Cc1onc(-c2ccccc2)c1C(=O)Nc1nc(-c2ccc(F)c(F)c2)cs1	25.1µM*	-0.3%	?	15.6%	i	i
Cc1cc(=O)oc2cc(OC(C)C)ccc12	31.6µM*	1.9%	?	38.0%	.	.
O=c1c2ccccc2cnn1-c1nc2ccccc2s1	?	2.9%	?	3.1%	1.7e-07M*	2.11e-07M*
CCn1nc(NC(=O)c2ccncc2)c2cc3cc(C)ccc3nc21	4.1%	9.0%	2µM*	-8.3%	?	?
COc1ccc(S(=O)(=O)N(CC(=O)O)c2ccc(C)cc2)cc1	4.6%	6.9%	.	-3.3%	.	.
C/C(=C\CNc1ncnc2c1ncn2[C@@H]1O[C@@H](CO)[C@@H](O)[C@H]1O)CO	.	.	-17.1%	2.2%	i	i
O=C(CN1CCCCCC1)NCCc1ccc(F)cc1	4.1%	-0.3%	-3.4%	1.0%	i	i
CCOC(=O)C1CCN(C(=O)c2cnn3c(C)cc(C)nc23)CC1	25.1µM*	-0.4%	?	?	?	?
O=C(O)[C@@H](O)[C@@H](O)[C@@H](O)[C@@H](O)c1nc2ccccc2s1	-21.9%[11.4 µM]	-0.9%[11.5 µM]	-12.3%[7.6 µM]	?	i	i
CCOC(=O)C1CCCN(C(=O)c2cnn3c(C(F)F)cc(-c4ccc(C)cc4)nc23)C1 (stereo not given)	25.1µM*	9.8%	?	-0.2%	3.97e-08M*	3.44e-08M*
CN(C)C(=O)CSc1cccc2cccnc12	31.6µM*	-0.3%	-18.0%	15.8µM*	4.47e-08M*	3.87e-08M*
Cc1nn(-c2ccccc2)c(C)c1C(=O)Nc1nnc(-c2ccco2)o1	-3.6%	-0.2%	-5.1%	-4.8%	i	i
O=c1nc2n(c3sc4c(c13)CCC4)Cc1ccccc1-2	25.1µM*	0.4%	9.1%	31.6µM*	2.96e-07M*	2.85e-07M*
CCOC(=O)C1CCCN(c2ncnc3c2[nH]c2cccc(OC)c23)C1 (stereo not given)	25.1µM*	3.2%	?	31.6µM*	5.43e-07M*	6.78e-07M*
Clc1ccccc1-c1nccc(NCc2ccccc2)n1	1.1%	-0.1%	-9.7%	1.9%	i	i
Cc1cc(C(F)(F)F)n2ncc(C(=O)O)c2n1	2.1%	3.9%	-5.5%	7.3%	.	.
CCN(C1CCCCC1)S(=O)(=O)c1ccc(C(=O)O)cc1	7.8%	0.9%	-2.5%	3.3%	i	i
CCN(Cc1ccccc1)C(c1cc2cc(C)cc(C)c2[nH]c1=O)c1nnnn1CCOC (stereo not given)	126.2%	-0.6%	4.1%	18.0%	?	?
COCCn1nnnc1C(c1cc2cc(C)cc(C)c2[nH]c1=O)N1CCN(c2ccccc2F)CC1 (stereo not given)	-26.8%	0.6%	?	-22.8%	2.46e-08M*	3.33e-08M*
OCCNc1nc(N2CCN(Cc3ccccc3)CC2)nc2ccccc12	5.7%	-0.5%	9.9%	1.6%	1.95e-08M*	1.87e-08M*
COc1ccc(-c2nnc(CSc3nc4ccccc4c(=O)n3CC(C)C)o2)cc1OC	-4.4%	-0.8%	3.16µM*	2.1%	i	i
COC(=O)CSc1nc2sc3c(c2c(=O)n1C1CCCCC1)CCN(C)C3	.	.	.	.	1.17e-07M*	1.4e-07M*
